# Experimental data reported in PubChem BioAssay AID493045 (Broad Institute, 2011).
# Results with a measured potency or affinity are listed apart. Activity calls are given as the source filed them.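 The calls were made as follows: active = viability loss with fitted half-maximal dose at or below ten times the top valid dose; inconclusive = flat loss of 30 to 70 percent, or a poor fit; inactive = flat within 30 percent, weak potency, or rising signal.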
# Test: HRAS-V12 fibroblast viability reduction – cell-based, Alamar Blue, dry powder, Ras selective lethality project, primary screen (AID 493045)
# Conditions: BJeLR (HRASV12) fibroblasts viability, 48 h; series mostly up to 45 µM
row,SMILES,outcome
1,CCC(=O)N(c1ccc(OC)c(Cl)c1)C(C(=O)NCCc1ccccc1)c1cccs1 (stereo unspecified),inactive
2,COc1ccc(N(C(=O)CO)C(C(=O)NCCc2ccccc2)c2cccs2)cc1Cl (stereo unspecified),inactive
3,COc1ccc(N(C(=O)[C@@H](C)Cl)C(C(=O)NCCc2ccccc2)c2cccs2)cc1Cl (stereo partly specified),inactive
4,O=C(c1[nH]ncc1[N+](=O)[O-])N1CCN(C(c2ccccc2)c2ccccc2)CC1,inactive
5,COc1ccc(N(C(=O)CSc2ncccn2)C(C(=O)NCCc2ccccc2)c2cccs2)cc1Cl (stereo unspecified),inactive
6,COCC(=O)N(c1ccc(OC)c(Cl)c1)C(C(=O)NCCc1ccccc1)c1cccs1 (stereo unspecified),inactive
